# About 14,000 (4.5%) of roughly 310,000 compounds showed an effect of 50% or more. Effects have a minus sign here. Shown is part of a subset that was picked to be rich in strong results.
# Target: human ether-à-go-go-related gene (hERG) potassium channel (human, UniProt Q12809)
# Experiment: primary screen, population patch clamp on CHO cells stably expressing hERG; higher = less effect of the substance
# 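Further: peak tail current of the secondary pulse compared with the same well before compound.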
# human ether-à-go-go-related gene (hERG) potassium channel, sequence (Q12809 whole entry, looked up): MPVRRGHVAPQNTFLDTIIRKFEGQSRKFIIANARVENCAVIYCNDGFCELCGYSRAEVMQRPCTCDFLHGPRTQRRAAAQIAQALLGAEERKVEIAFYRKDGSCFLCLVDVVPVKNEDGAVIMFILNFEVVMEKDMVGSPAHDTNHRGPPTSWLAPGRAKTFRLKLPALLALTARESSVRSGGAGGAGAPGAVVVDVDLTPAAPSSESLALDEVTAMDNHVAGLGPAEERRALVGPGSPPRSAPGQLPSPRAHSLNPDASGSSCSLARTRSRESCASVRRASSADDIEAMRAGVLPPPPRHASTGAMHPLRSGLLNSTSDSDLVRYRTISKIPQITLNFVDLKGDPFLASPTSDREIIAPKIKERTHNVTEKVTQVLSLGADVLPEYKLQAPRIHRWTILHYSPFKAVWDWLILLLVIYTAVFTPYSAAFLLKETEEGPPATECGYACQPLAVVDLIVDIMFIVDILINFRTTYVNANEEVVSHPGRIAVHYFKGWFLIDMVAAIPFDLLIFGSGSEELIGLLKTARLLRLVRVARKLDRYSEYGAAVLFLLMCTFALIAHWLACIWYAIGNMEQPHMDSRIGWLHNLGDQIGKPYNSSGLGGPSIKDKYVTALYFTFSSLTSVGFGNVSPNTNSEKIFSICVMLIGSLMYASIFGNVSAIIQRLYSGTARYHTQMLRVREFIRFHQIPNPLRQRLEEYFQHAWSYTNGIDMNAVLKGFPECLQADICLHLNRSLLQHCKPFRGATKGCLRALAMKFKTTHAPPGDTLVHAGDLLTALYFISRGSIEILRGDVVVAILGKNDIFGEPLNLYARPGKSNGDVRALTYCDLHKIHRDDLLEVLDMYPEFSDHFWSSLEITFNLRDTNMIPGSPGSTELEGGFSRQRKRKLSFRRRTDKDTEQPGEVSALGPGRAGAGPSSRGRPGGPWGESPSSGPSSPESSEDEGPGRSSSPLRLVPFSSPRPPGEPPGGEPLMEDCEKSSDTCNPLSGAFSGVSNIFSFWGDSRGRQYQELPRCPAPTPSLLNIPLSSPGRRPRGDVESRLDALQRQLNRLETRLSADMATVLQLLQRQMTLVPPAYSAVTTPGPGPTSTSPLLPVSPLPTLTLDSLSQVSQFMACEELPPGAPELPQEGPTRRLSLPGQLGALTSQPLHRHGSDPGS
row,Compound,"hERG current change (%, negative = inhibition) at 10uM [%]"
1,COc1cccc(NC(=O)CSc2nnc(Cc3cccn3C)n2-c2ccc(F)cc2)c1,-15.5
2,Cc1cccc(NC(=O)CN2CCN(C(=O)C3CCCO3)CC2)c1C (centres unmarked),9.91
3,CN(CCOc1ccccc1)C(=O)c1ccc(N2CCCC2)c([N+](=O)[O-])c1,-27.5
4,Cc1c(NC(=O)C(C)N2CC(C)OC(C)C2)c(=O)n(-c2ccccc2)n1C (centres unmarked),9.21
5,O=C(NC(=S)NC1CCS(=O)(=O)C1)c1ccccc1 (centres unmarked),14.6
6,CN1C(CC(=O)c2ccccc2)CCCC1CC(O)c1ccccc1 (centres unmarked),-82.4
7,CC(C)C(=O)NCCc1nc2ccccc2n1CCCOc1ccc(Cl)cc1,-41.7
8,Cc1ccc(-c2nnc(N3CCN(C(=O)Cn4c(=O)n(C)c5ccccc54)CC3)c3ccccc23)cc1,-28.7
9,CCN1CCN(CCCN(Cc2ccco2)C(=S)Nc2ccc(C)c(Cl)c2)CC1,-64.8
10,CC(C)c1nnc(NC(=O)CCS(=O)(=O)c2ccccc2)s1,19.5
11,O=C(C[n+]1ccc(/C=N/O)cc1)N(Cc1ccccc1)Cc1ccccc1.[Cl-],0.798
12,CCOc1ccc(Cn2nnc(C(=O)NCc3ccccc3)c2N)cc1,11.6
13,CC(C)CC(=O)Nc1c2c(nn1-c1cccc(Cl)c1)CS(=O)(=O)C2,-40.8
14,CCCNC(=O)c1ccc(N2CCC3(CC2)CC(c2cccc(Br)c2)=NO3)c([N+](=O)[O-])c1,-14.2
15,COc1ccccc1-c1nnc2sc(COc3ccccc3)nn12,-2.14
16,Nc1nc(SCC(=O)NCc2ccco2)[nH]c(=O)c1-c1ccccc1,22.3
17,O=C(c1ccc2c(=O)n3c(nc2c1)CCCCC3)N1CCN(Cc2ccccc2)CC1,-2.69
18,COc1cccc(/C=C/C(=O)c2ccc3c(c2)OCO3)c1OC,1.82
19,Cc1ccc(C(C(=O)NC2CCCCC2)N(C(=O)CCCC(=O)Nc2ccccn2)c2ccc3c(c2)OCCO3)cc1 (centres unmarked),-3.99
20,COc1ccc(CNCCc2c[nH]c3ccccc23)c(OC)c1C.O=C(O)C(=O)O,-60.3
21,Cl.O=C(c1ccc(F)cc1)C(CN1CCOCC1)c1ccccc1 (centres unmarked),-12.3
22,COc1ccc(/C=N/n2c(=O)[nH]c3c([nH]c4ccc(F)cc43)c2=O)cc1CN1CCCCC1,-19.1
23,Cc1cccc(C)c1NC(=O)CN1CCN(CC(=O)c2cc(C)n(C3CC3)c2C)CC1,-12.4

# — PMC4336329 (PLoS ONE, 2015)
